# Assay results taken from the supplement of paper PMC4022240.
# ± gives the standard deviation.
# T1: HaloTag-ATRX ADD domain (163-292)
# T1 chain: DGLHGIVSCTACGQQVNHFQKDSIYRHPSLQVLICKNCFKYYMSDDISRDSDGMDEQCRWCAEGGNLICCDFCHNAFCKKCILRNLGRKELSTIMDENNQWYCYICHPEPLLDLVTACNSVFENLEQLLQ
# Tests used:
# Test in all cases: peptide microarray binding signal (635 nm), min-max normalized on array (fraction of array maximum); higher = stronger binding
# Settings in all cases: peptide region: H3 1-13
# [1] = molecular target: T1, HaloTag-ATRX ADD domain (163-292)
# Experimental: (§1)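 Histone 13-mer peptides were synthesized as cellulose conjugates with a C-terminal 20-atom PEG linker and printed in triplicate on nitrocellulose. The sequence given is the unmodified backbone; PTMs (Kme1/2/3, Kac, Sph/Tph, Rme/Rme2a/Rme2s, Rcit) are listed in the label and the 'peptide modifications' condition. Slides were probed at 4 °C for 1 h with biotin-labelled (HQ)5-HaloTag reader fusions (ATRX-ADD, ING2-PHD) then streptavidin-Alexa647, or with rabbit histone antibodies then anti-rabbit Alexa647. The mean 635 nm signal of the triplicate spots was scaled 0-1 between the lowest and highest values on each array.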
# [2] = molecular target: HaloTag-ING2 PHD (mouse Ing2 200-280)
# Experimental: as §1
# [3] = molecular target: anti-H3K4me3 antibody ab8580
# Experimental: as §1
# [4] = molecular target: anti-H3K9me3 antibody ab8898
# Experimental: as §1
# [5] = peptide modifications: H3R2cit H3K9ac, binder concentration: 1:2,000 dilution
# [6] = peptide modifications: H3R2cit H3K9ac, binder concentration: 1:10,000 dilution
# [7] = peptide modifications: H3K9me3 H3S10ph, binder concentration: 1:2,000 dilution
# [8] = peptide modifications: H3K9me3 H3S10ph, binder concentration: 1:10,000 dilution
# [9] = peptide modifications: H3R2me1 H3K4me2, binder concentration: 1:2,000 dilution
# [10] = peptide modifications: H3R2me1 H3K4me2, binder concentration: 1:10,000 dilution
# [11] = peptide modifications: H3R2cit H3K4ac, binder concentration: 1:2,000 dilution
# [12] = peptide modifications: H3R2cit H3K4ac, binder concentration: 1:10,000 dilution
# [13] = peptide modifications: H3R2cit H3K4me1, binder concentration: 1:2,000 dilution
# [14] = peptide modifications: H3R2cit H3K4me1, binder concentration: 1:10,000 dilution
binder,measurement,setting,value
ARTKQTARKSTGG [H3 1-13 A Rcit T K Q T A R Kac S T G G],peptide microarray binding signal,"[1]; peptide modifications: H3R2cit H3K9ac, binder concentration: 50 nM",0.0152 ± 0.00082
same,peptide microarray binding signal,"[1]; peptide modifications: H3R2cit H3K9ac, binder concentration: 500 nM",0.0454 ± 0.005
same,peptide microarray binding signal,"[2]; peptide modifications: H3R2cit H3K9ac, binder concentration: 10 nM",0.0489 ± 0.0051
same,peptide microarray binding signal,"[2]; peptide modifications: H3R2cit H3K9ac, binder concentration: 100 nM",0.0881 ± 0.024
same,peptide microarray binding signal,[3]; [5],0.0231 ± 0.0037
same,peptide microarray binding signal,[3]; [6],0.0127 ± 0.00061
same,peptide microarray binding signal,[4]; [5],0.00818 ± 0.001
same,peptide microarray binding signal,[4]; [6],0.00502 ± 0.00055
ARTKQTARKSTGG [H3 1-13 A R T K Q T A R Kme3 Sph T G G],peptide microarray binding signal,"[1]; peptide modifications: H3K9me3 H3S10ph, binder concentration: 50 nM",0.188 ± 0.014
same,peptide microarray binding signal,"[1]; peptide modifications: H3K9me3 H3S10ph, binder concentration: 500 nM",0.207 ± 0.011
same,peptide microarray binding signal,"[2]; peptide modifications: H3K9me3 H3S10ph, binder concentration: 10 nM",0.00597 ± 0.00034
same,peptide microarray binding signal,"[2]; peptide modifications: H3K9me3 H3S10ph, binder concentration: 100 nM",0.0173 ± 0.0046
same,peptide microarray binding signal,[3]; [7],0.00283 ± 0.001
same,peptide microarray binding signal,[3]; [8],0.000913 ± 0.00014
same,peptide microarray binding signal,[4]; [7],0.085 ± 0.021
same,peptide microarray binding signal,[4]; [8],0.049 ± 0.01
ARTKQTARKSTGG [H3 1-13 A Rme T Kme2 Q T A R K S T G G],peptide microarray binding signal,"[1]; peptide modifications: H3R2me1 H3K4me2, binder concentration: 50 nM",0.00715 ± 0.0002
same,peptide microarray binding signal,"[1]; peptide modifications: H3R2me1 H3K4me2, binder concentration: 500 nM",0.017 ± 0.0047
same,peptide microarray binding signal,"[2]; peptide modifications: H3R2me1 H3K4me2, binder concentration: 10 nM",0.219 ± 0.059
same,peptide microarray binding signal,"[2]; peptide modifications: H3R2me1 H3K4me2, binder concentration: 100 nM",0.175 ± 0.047
same,peptide microarray binding signal,[3]; [9],0.269 ± 0.14
same,peptide microarray binding signal,[3]; [10],0.0639 ± 0.0072
same,peptide microarray binding signal,[4]; [9],0.00439 ± 0.0014
same,peptide microarray binding signal,[4]; [10],0.00392 ± 0.00093
ARTKQTARKSTGG [H3 1-13 A Rcit T Kac Q T A R K S T G G],peptide microarray binding signal,"[1]; peptide modifications: H3R2cit H3K4ac, binder concentration: 50 nM",0.0109 ± 0.00013
same,peptide microarray binding signal,"[1]; peptide modifications: H3R2cit H3K4ac, binder concentration: 500 nM",0.045 ± 0.0051
same,peptide microarray binding signal,"[2]; peptide modifications: H3R2cit H3K4ac, binder concentration: 10 nM",0.0563 ± 0.014
same,peptide microarray binding signal,"[2]; peptide modifications: H3R2cit H3K4ac, binder concentration: 100 nM",0.125 ± 0.011
same,peptide microarray binding signal,[3]; [11],0.00725 ± 0.0029
same,peptide microarray binding signal,[3]; [12],0.00656 ± 0.0011
same,peptide microarray binding signal,[4]; [11],0.00782 ± 0.0003
same,peptide microarray binding signal,[4]; [12],0.0049 ± 0.00038
ARTKQTARKSTGG [H3 1-13 A Rcit T Kme Q T A R K S T G G],peptide microarray binding signal,"[1]; peptide modifications: H3R2cit H3K4me1, binder concentration: 50 nM",0.00831 ± 0.00021
same,peptide microarray binding signal,"[1]; peptide modifications: H3R2cit H3K4me1, binder concentration: 500 nM",0.0204 ± 0.0024
same,peptide microarray binding signal,"[2]; peptide modifications: H3R2cit H3K4me1, binder concentration: 10 nM",0.0217 ± 0.0012
same,peptide microarray binding signal,"[2]; peptide modifications: H3R2cit H3K4me1, binder concentration: 100 nM",0.148 ± 0.015
same,peptide microarray binding signal,[3]; [13],0.0371 ± 0.0013
same,peptide microarray binding signal,[3]; [14],0.02 ± 0.0022
same,peptide microarray binding signal,[4]; [13],0.00468 ± 0.0004
same,peptide microarray binding signal,[4]; [14],0.00202 ± 3.2e-05
